The values that follow come from ChEMBL document CHEMBL4513146, “CO-ADD screening of Karazin Kharkiv National University (Ukraine) compounds”.

For orientation: Inhibition means the drop in the measured response relative to a control, in per cent.

Structures are written as SMILES. Entries with a potency or affinity are not part of this list.

Assay [1] concerns Klebsiella pneumoniae. Conditions: Concentration 32 ug.mL-1;; ASSAY_TEST Inhibition of Bacterial Growth; detection method Absorption (OD600); MEDIA CAMHB; plate type 384well; NBS; CORNING #3640; time 18 hr.
Assay [2] has as its system Candida albicans. Particulars: Concentration 32 ug.mL-1; ASSAY_TEST Inhibition of Fungal Growth; detection method Absorption (OD530).
For assay [3], the system named is Cryptococcus neoformans. Particulars: Concentration 32 ug.mL-1; ASSAY_TEST Inhibition of Fungal Growth; detection method Resazurin; Absorption (OD600-OD570); plate type 384well; NBS; CORNING #3640. For orientation: Alamar Blue is a resazurin reagent that responds to reducing activity.

Consider `Cc1ccc(Sc2nccn3c(=O)n(CC(=O)Nc4cccc(Br)c4)nc23)c(C)c1`, for which the values for the Inhibition in assay [1], in assay [2] and in assay [3] were 7.97%, 8.72% and -18.33%, respectively.

For the compound `CCOC(=O)c1ccccc1NC(=O)Cn1nc2c(Oc3ccccc3)nccn2c1=O`, the Inhibition is 14.49% in assay [1], 0.37% in assay [2] and -11.47% in assay [3].

For `CC(C)CCn1c(=O)c2ccc(C(=O)NC3CCCC3)cc2n2c(=O)n(CC#N)nc12`, the Inhibition in assay [1] is recorded as 12.37%; in assay [2], 2.41%; in assay [3], -21.13%.

For the compound `Cc1ccc(NC(=O)Cn2c(=O)c3nnc(C(C)C)n3c3ccccc32)cc1`, the Inhibition is given as 2.07% in assay [1], 1.19% in assay [2] and -10.22% in assay [3].

For the compound `COc1ccc(CCNC(=O)Cn2nc3c(N4CCOCC4)nccn3c2=O)cc1OC`, the Inhibition is on record as 17.72% in assay [1], 2.21% in assay [2] and -10.16% in assay [3].

With `COC(=O)c1ccccc1NC(=O)Cn1nc2c(SC3CCCCC3)nccn2c1=O`, the values for the Inhibition in assay [1], in assay [2] and in assay [3] were 12.08%, 1.97% and -21.3%, respectively.

Regarding `O=C(Cn1nc2c(N3CCOCC3)nccn2c1=O)Nc1ccc(Cl)cc1F`, the Inhibition in assay [1] is 19.61%; in assay [2] it was 2.13%; in assay [3], -2.72%.

For the compound `COc1ccc(N2CCN(C(=O)Cn3nc4ccc(-c5ccccc5)nn4c3=O)CC2)cc1`, the Inhibition is listed as 3.53% in assay [1], -1.43% in assay [2] and -4.25% in assay [3].

As to `COc1cccc(CN(c2ccc(F)c(F)c2)S(=O)(=O)c2cccn3c(C)nnc23)c1`, the Inhibition in assay [1] is reported as 13.94%; in assay [2], -0.28%; in assay [3], -8.71%.

As to `Cc1cccc(NC(=O)Cn2nc3ccc(-c4ccc(Cl)cc4)nn3c2=O)c1C`, the Inhibition was 8.72% in assay [1], 0.72% in assay [2] and -12.84% in assay [3].

On to `Cc1ccc(C)c(NC(=O)Cn2nc3c(SCc4ccc(Cl)cc4)nccn3c2=O)c1`, for which the Inhibition in assay [1] was 13.13%; in assay [2], 3.07%; in assay [3] it was -22.73%.

For the compound `CCOC(=O)c1ccc(NC(=O)Cn2nc3c4cc(-c5ccc(C)c(C)c5)nn4ccn3c2=O)cc1`, the Inhibition is reported as 1.25% in assay [1], 1.14% in assay [2] and -10.15% in assay [3].

With `COc1ccc(-c2cc3c4nn(CC(=O)Nc5cc(C)ccc5C)c(=O)n4ccn3n2)cc1`, the results for the Inhibition in assay [1], in assay [2] and in assay [3] were 11.61%, 0.97% and -22.77%, respectively.

For `CC(C)NC(=O)CCn1c(=O)c2ccccc2n2c(=O)n(CC#N)nc12`, the Inhibition in assay [1] is recorded as 10.9%; in assay [2] it was 0.91%; in assay [3], -13.64%.

In the case of `O=S(=O)(c1ccc2nncn2c1)N(Cc1cccc(F)c1)c1ccc(F)c(F)c1`, the values for the Inhibition in assay [1], in assay [2] and in assay [3] were 13.11%, 5.52% and -5.3%, respectively.

For the compound `CCCCOc1ccc(-c2cc3c4nnc(SCC(=O)Nc5c(C)cccc5CC)n4ccn3n2)cc1`, the Inhibition in assay [1] is -16.94%; in assay [2] it was -2.13%; in assay [3], -12.87%.

As to `COc1cccc(CN(c2ccccc2)S(=O)(=O)c2ccc3nncn3c2)c1`, the Inhibition in assay [1] was 0.32%; in assay [2], 2.69%; in assay [3] it was -7.16%.

On to `Cc1ccc(Sc2nccn3c(=O)n(CC(=O)Nc4cccc(Cl)c4)nc23)c(C)c1`, for which the Inhibition in assay [1] is 8.68%; in assay [2], 4.74%; in assay [3], -21.78%.

For `CN(C(=O)Cn1nc2n(Cc3cccs3)c(=O)c3sccc3n2c1=O)c1ccccc1`, the Inhibition in assay [1] is -2.89%; in assay [2] it was 0.01%; in assay [3], -9.21%.

Regarding `O=C(Cn1nc2c3cc(-c4ccc(Cl)cc4)nn3ccn2c1=O)Nc1ccc2c(c1)OCO2`, the Inhibition in assay [1] is recorded as 13.7%; in assay [2] it was -0.02%; in assay [3], -18.97%.

Take `Cc1ccc(CN(c2cc(C)cc(C)c2)S(=O)(=O)c2cccn3c(C)nnc23)cc1`: the Inhibition is recorded as 1.08% in assay [1], -0.03% in assay [2] and -12.99% in assay [3].

Regarding `Cc1cc2nn(CC(=O)Nc3cccc(C)c3C)c(=O)n2c(Nc2ccc(F)c(C)c2)n1`, the Inhibition in assay [1] is given as 8.99%; in assay [2] it was 3.16%; in assay [3] it was -7.96%.

With `Cc1ccc(-c2ccc3nn(CC(=O)Nc4ccc(Cl)c(C(F)(F)F)c4)c(=O)n3n2)cc1C`, the Inhibition is on record as 0.66% in assay [1], 5.4% in assay [2] and -13.03% in assay [3].

As to `COc1ccc(-c2cc3c4nnc(CCC(=O)NCc5ccc(OC)c(OC)c5)n4ccn3n2)cc1`, the Inhibition in assay [1] is 12.53%; in assay [2], 2.24%; in assay [3], -11.61%.

Take `CCOc1ccc(-n2ccn3c(SCC(=O)Nc4ccc(C)cc4)nnc3c2=O)cc1`: the Inhibition in assay [1] is 16.35%; in assay [2], 4.07%; in assay [3], -19.05%.

Turning to `CCOC(=O)c1cccc(NC(=O)Cn2nc3c4cc(-c5ccc(C)c(C)c5)nn4ccn3c2=O)c1`, the Inhibition in assay [1] is -4.81%; in assay [2], 21.87%; in assay [3], -17.02%.

Turning to `COc1ccc(CNC(=O)CSc2nnc3c4cc(-c5ccc(C)cc5)nn4ccn23)cc1OC`, the Inhibition in assay [1] was 9.92%; in assay [2] it was -0.42%; in assay [3] it was -20.85%.

As to `Cc1ccc(Cl)cc1NC(=O)CSc1nnc2c(=O)n(-c3ccccc3)ccn12`, the Inhibition is 9.22% in assay [1], 2.4% in assay [2] and -17.19% in assay [3].

For `Cc1nnc2ccc(S(=O)(=O)N(Cc3ccccc3F)c3ccc(F)c(F)c3)cn12`, the Inhibition in assay [1] is listed as 9.72%; in assay [2] it was 2.36%; in assay [3] it was -9.63%.

As for `COc1ccccc1CNC(=O)Cn1nc2c(N3CCC(C)CC3)nccn2c1=O`, the Inhibition in assay [1] was 13.15%; in assay [2], 4.39%; in assay [3], -8.45%.

On to `Cc1ccc(-c2ccc3nn(Cc4ccc(Cl)cc4)c(=O)n3n2)cc1C`, for which the figures for the Inhibition in assay [1], in assay [2] and in assay [3] were 5.62%, 5.2% and -10.05%, respectively.

Consider `COc1ccc(C(=O)CSc2nnc3c(=O)n(-c4ccccc4)ccn23)cc1OC`, for which the Inhibition is reported as -1.19% in assay [1], 25.44% in assay [2] and -8.66% in assay [3].

In the case of `CN(C(=O)Cn1nc2n(Cc3ccco3)c(=O)c3sccc3n2c1=O)c1ccccc1`, the results for the Inhibition in assay [1], in assay [2] and in assay [3] were -0.68%, 2.07% and -9.74%, respectively.

On to `CC(=O)c1ccc(NC(=O)Cn2nc3ccc(-c4ccc(C)c(C)c4)nn3c2=O)cc1`, for which the Inhibition is recorded as 0% in assay [1], 0.28% in assay [2] and -8.82% in assay [3].

Turning to `COc1ccc(-c2cc3c4nn(CC(=O)Nc5cc(OC)ccc5OC)c(=O)n4ccn3n2)cc1`, the Inhibition was 11.83% in assay [1], 1.43% in assay [2] and -25.14% in assay [3].

In the case of `CCc1nnc2ccc(S(=O)(=O)N(Cc3ccccc3F)c3ccc(OC)cc3)cn12`, the Inhibition in assay [1] is on record as 7.78%; in assay [2], 3.86%; in assay [3], -4.31%.

Regarding `COc1ccc(CNC(=O)Cn2nc3c(N4CCN(c5ccccc5)CC4)nccn3c2=O)cc1`, the Inhibition in assay [1] is given as 14.33%; in assay [2], 4.36%; in assay [3], -9.25%.

Regarding `CCc1ccccc1NC(=O)Cn1nc2c(SC3CCCCC3)nccn2c1=O`, the Inhibition in assay [1] is recorded as 9.89%; in assay [2], -0.63%; in assay [3], -27.01%.

For the compound `CCOc1ccc(NC(=O)Cn2nc3c(Sc4cccc(F)c4)nccn3c2=O)cc1`, the Inhibition is listed as -0.38% in assay [1], 0.06% in assay [2] and -4.31% in assay [3].

For `COc1cccc(-n2ccn3c(SCC(=O)NCc4ccc(C)cc4)nnc3c2=O)c1`, the Inhibition was 8.21% in assay [1], 2% in assay [2] and -8.56% in assay [3].

For `N#CCSc1nnc2c(=O)n(-c3ccccc3)ccn12`, the Inhibition in assay [1] was 18.13%; in assay [2], 2.9%; in assay [3], -7.27%.

`Cc1nnc2c(SCC(=O)Nc3cccc(Br)c3)nc3ccccc3n12`: the Inhibition in assay [1] is given as 10.33%; in assay [2] it was 5.04%; in assay [3], -3.71%.

For `COc1cccc(CNC(=O)CSc2nnc3c(=O)n(-c4ccccc4)ccn23)c1OC`, the Inhibition in assay [1] is on record as 8.24%; in assay [2], -1.2%; in assay [3], -16.17%.

In the case of `COc1cccc(NC(=O)Cn2nc3ccc(-c4ccc(C)c(C)c4)nn3c2=O)c1`, the Inhibition is recorded as -6.86% in assay [1], 8.09% in assay [2] and -10.05% in assay [3].

Regarding `CCCCN(C)C(=O)CSc1nnc2c(=O)n(Cc3ccc(F)cc3)ccn12`, the Inhibition is 14.76% in assay [1], -0.35% in assay [2] and -33.57% in assay [3].

Take `O=c1n(Cc2c(F)cccc2Cl)nc2ccc(-c3ccccc3)nn12`: the Inhibition in assay [1] is on record as -0.01%; in assay [2], 8.72%; in assay [3] it was -10.32%.

Regarding `COc1cc(OC)c(NC(=O)Cn2nc3ccc(SC4CCCCC4)nn3c2=O)cc1Cl`, the Inhibition in assay [1] was 10.6%; in assay [2], 29.07%; in assay [3], -6.25%.

For `Cc1c(Cl)cccc1NC(=O)CSc1nc2ccccc2n2c(C)nnc12`, the Inhibition in assay [1] is recorded as 13.43%; in assay [2], 0.95%; in assay [3], -27.73%.

For `Cc1cccc(CN(c2ccc(C(C)C)cc2)S(=O)(=O)c2cccn3c(C)nnc23)c1`, the Inhibition was 9.59% in assay [1], 3.05% in assay [2] and -9.59% in assay [3].

Turning to `COc1cccc(Sc2nc3ccccc3n3c(=O)n(CC(=O)Nc4cccc(F)c4)nc23)c1`, the figures for the Inhibition in assay [1], in assay [2] and in assay [3] were 12.26%, -1.78% and -25.49%, respectively.

With `CCCCN(C)c1ccc2nnc(CCc3nc(-c4ccc(C(F)(F)F)cc4)no3)n2n1`, the Inhibition in assay [1] is 5.43%; in assay [2], 2.75%; in assay [3], -13.06%.
